Test results as given in PubChem BioAssay (EPA / NIEHS).
Results filed as inconclusive are left out. Active and inactive are the calls of the source. Rule for the calls, unless noted: active = hit-call score of the fitted dose curve at least 0.9, where 1 is the maximum; inactive = score below 0.9.

Tests used:
[1] = ATG_TAL_CIS: Attagene CIS-FACTORIAL HepG2 Assay for human TAL Basal Promoter (AID 2282966); settings: HepG2 Attagene cis-factorial TAL promoter reporter; actives raise or lower the signal;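 note: background control endpoint measuring basal TAL promoter reporter mRNA not a specific factor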
Outline: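 Endogenous transcription-factor activity is sensed in HepG2 cells through transfected cis-promoter reporter constructs. After 24 h dosing, reporter transcripts are quantified by RT-PCR and capillary electrophoresis. Gain or loss of signal is fitted relative to DMSO.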

[2] = ATG_TGFb_CIS: Attagene CIS-FACTORIAL HepG2 Assay for human Transforming Growth Factor (TGF) (AID 2282967); settings: HepG2 Attagene CIS TGFb reporter, mRNA transcription; actives raise or lower the signal
Outline: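 Transient MRTU transfection of HepG2 (FuGene 6). Dose 24 h. TriZol RNA, oligo(dT) RT, PCR, 6-FAM primer extension, HpaI cut, CE. Bidirectional fit, DMSO = baseline.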

[3] = ATG_VDRE_CIS: Attagene CIS-FACTORIAL HepG2 Assay for human Vitamin D Receptor Element (VDRE) (AID 2282968); settings: HepG2 VDRE cis-reporter transcription, actives raise or lower the signal
Outline: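 Compounds were applied for 24 h to HepG2 cells transfected with promoter-regulated reporter units. Total RNA was reverse-transcribed, and reporter amplicons were fluorescently labelled and sized by capillary electrophoresis.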

[4] = biological target: Nuclear receptor subfamily 1 group I member 3 (Homo sapiens) (UniProt Q14994); experiment: ATG_CAR_TRANS: Attagene TRANS-FACTORIAL HepG2 Assay for human Constitutive Androstane Receptor (CAR) (AID 2282969; active = hit-call score of the fitted dose curve at least 0.9, where 1 is the maximum;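 note: activators raise reporter mRNA above DMSO so AC50 marks induction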); settings: HepG2 Attagene TRANS-FACTORIAL CAR reporter
Outline: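 Transiently transfected HepG2, multiplex TRANS reporters (CAR-Gal4 chimera driving GAL4-UAS reporter). 24 h dosing. Readout: reporter transcript by RT-PCR + capillary electrophoresis, fluorescence intensity; positive direction vs DMSO.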

[5] = biological target: Estrogen receptor (Homo sapiens) (UniProt P03372); experiment: ATG_ERa_TRANS: Attagene TRANS-FACTORIAL HepG2 Assay for human Estrogen Receptor alpha (ERa) (AID 2282970; active = hit-call score of the fitted dose curve at least 0.9, where 1 is the maximum); settings: HepG2 Attagene TRANS ERa GAL4 reporter, mRNA
Outline: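 Transfected HepG2 cells carrying GAL4-UAS-driven reporter units were dosed for 24 hours. Total RNA was reverse-transcribed, reporter sequences PCR-amplified, FAM-labelled, HpaI-digested and resolved by capillary electrophoresis. Increases over DMSO control defined activity.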

[6] = biological target: Steroid hormone receptor ERR1 (Homo sapiens) (UniProt P11474); experiment: ATG_ERRa_TRANS: Attagene TRANS-FACTORIAL HepG2 Assay for human Estrogen-Related Receptor alpha (ERRa) (AID 2282971; active = hit-call score of the fitted dose curve at least 0.9, where 1 is the maximum); settings: HepG2 Attagene TRANS reporter, ERRa transactivation
Outline: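 HepG2 cells were transiently transfected with multiple GAL4-UAS reporter units, then dosed with compound for 24 h. Total RNA was reverse-transcribed, reporter cDNA PCR-amplified and fluorescently labelled, and fragments resolved by capillary electrophoresis; induction was compared with DMSO.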

[7] = biological target: X-box-binding protein 1 (Homo sapiens) (UniProt P17861); experiment: ATG_Xbp1_CIS: Attagene CIS-FACTORIAL HepG2 Assay for human X-box Binding Protein 1 (XBP1) (AID 2282972); settings: HepG2 XBP1 cis-element reporter, Attagene multiplex; actives raise or lower the signal
Outline: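 Multiplexed cis-reporter readout in transfected HepG2 liver cells. Exposure lasted 24 hours. Activity in either direction was fitted against DMSO as negative control and baseline.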

[8] = ATG_M_19_TRANS: Attagene TRANS-FACTORIAL HepG2 Assay for M19 Transcription Factor (Internal Marker) (AID 2282974; active = hit-call score of the fitted dose curve at least 0.9, where 1 is the maximum); settings: HepG2 Attagene TRANS-FACTORIAL M19 internal marker reporter
Outline: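 Background-control readout: after 24 h chemical exposure of transfected HepG2 carrying GAL4-driven reporter units, RNA was reverse-transcribed, amplified, fluorescently labeled and sized by capillary electrophoresis; gain-of-signal fit against DMSO.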

[9] = ATG_GAL4_TRANS: Attagene TRANS-FACTORIAL HepG2 Assay for GAL4 (Internal Marker) (AID 2282976; active = hit-call score of the fitted dose curve at least 0.9, where 1 is the maximum); settings: HepG2 Attagene TRANS GAL4 internal marker reporter
Outline: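 Fluorescence from capillary electrophoresis of labelled RT-PCR products quantifies reporter mRNA induction after 24 h dosing of HepG2 cells carrying transfected GAL4-UAS reporter transcription units. Vehicle DMSO serves as baseline.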

[10] = biological target: Estrogen-related receptor gamma (Homo sapiens) (UniProt P62508); experiment: ATG_ERRg_TRANS: Attagene TRANS-FACTORIAL HepG2 Assay for human Estrogen-Related Receptor gamma (ERRg) (AID 2282977; active = hit-call score of the fitted dose curve at least 0.9, where 1 is the maximum;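 note: hits increase reporter signal over DMSO so potencies reflect activators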); settings: HepG2 Attagene TRANS reporter, ERRg transactivation
Outline: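 Induction of reporter transcripts through a chimeric NR-Gal4 protein is quantified in transfected human HepG2 liver cells after 24 h chemical exposure, using RT-PCR with capillary electrophoresis detection and DMSO as baseline.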

Chain of Estrogen receptor (Homo sapiens) (P03372 whole entry, looked up, the tested form may be a part): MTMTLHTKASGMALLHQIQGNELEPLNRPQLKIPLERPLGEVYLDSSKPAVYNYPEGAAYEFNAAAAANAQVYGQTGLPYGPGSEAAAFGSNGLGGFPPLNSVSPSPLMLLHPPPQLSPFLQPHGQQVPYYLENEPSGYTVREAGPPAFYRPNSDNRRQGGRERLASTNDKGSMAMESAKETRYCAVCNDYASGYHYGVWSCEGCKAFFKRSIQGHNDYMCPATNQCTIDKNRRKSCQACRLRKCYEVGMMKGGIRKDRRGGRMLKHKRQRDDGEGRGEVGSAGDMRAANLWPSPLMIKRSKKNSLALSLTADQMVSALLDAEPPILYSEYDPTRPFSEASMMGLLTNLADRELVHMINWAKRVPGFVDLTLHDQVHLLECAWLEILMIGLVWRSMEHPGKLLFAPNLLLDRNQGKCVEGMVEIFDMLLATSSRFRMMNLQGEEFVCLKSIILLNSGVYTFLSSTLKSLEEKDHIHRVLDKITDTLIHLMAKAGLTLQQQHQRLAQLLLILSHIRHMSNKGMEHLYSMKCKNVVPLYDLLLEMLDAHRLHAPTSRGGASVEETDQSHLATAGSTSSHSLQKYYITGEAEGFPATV
Chain of Nuclear receptor subfamily 1 group I member 3 (Homo sapiens) (Q14994 whole entry, looked up, the tested form may be a part): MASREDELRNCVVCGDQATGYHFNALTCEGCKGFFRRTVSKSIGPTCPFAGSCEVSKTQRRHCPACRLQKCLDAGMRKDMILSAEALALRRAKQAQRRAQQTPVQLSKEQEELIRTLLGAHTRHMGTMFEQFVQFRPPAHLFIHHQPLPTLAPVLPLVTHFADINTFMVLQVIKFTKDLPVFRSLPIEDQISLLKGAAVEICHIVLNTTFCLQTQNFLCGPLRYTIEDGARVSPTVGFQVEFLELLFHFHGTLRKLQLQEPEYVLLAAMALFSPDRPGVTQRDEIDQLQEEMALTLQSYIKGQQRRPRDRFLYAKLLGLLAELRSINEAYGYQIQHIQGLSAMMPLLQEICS
Chain of Estrogen-related receptor gamma (Homo sapiens) (P62508 whole entry, looked up, the tested form may be a part): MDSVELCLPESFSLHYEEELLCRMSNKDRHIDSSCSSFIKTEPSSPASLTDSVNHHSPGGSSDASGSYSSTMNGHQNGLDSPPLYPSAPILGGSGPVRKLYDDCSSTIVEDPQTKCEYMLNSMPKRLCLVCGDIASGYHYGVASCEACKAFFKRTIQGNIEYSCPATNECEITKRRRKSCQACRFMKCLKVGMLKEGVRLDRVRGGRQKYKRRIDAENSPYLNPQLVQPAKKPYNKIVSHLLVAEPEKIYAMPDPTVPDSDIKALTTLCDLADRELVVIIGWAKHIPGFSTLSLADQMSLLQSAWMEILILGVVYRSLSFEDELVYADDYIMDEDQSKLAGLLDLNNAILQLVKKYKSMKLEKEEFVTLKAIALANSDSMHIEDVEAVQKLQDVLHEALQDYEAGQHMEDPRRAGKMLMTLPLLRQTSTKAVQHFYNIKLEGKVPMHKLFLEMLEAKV
Chain of X-box-binding protein 1 (Homo sapiens) (P17861 whole entry, looked up): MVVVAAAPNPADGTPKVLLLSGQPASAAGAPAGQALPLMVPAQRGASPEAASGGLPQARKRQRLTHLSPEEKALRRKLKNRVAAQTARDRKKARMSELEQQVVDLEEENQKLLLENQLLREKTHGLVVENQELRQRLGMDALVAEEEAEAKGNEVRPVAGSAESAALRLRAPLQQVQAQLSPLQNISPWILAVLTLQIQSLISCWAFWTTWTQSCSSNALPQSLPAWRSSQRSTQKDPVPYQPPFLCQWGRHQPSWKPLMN
Chain of Steroid hormone receptor ERR1 (Homo sapiens) (P11474 whole entry, looked up, the tested form may be a part): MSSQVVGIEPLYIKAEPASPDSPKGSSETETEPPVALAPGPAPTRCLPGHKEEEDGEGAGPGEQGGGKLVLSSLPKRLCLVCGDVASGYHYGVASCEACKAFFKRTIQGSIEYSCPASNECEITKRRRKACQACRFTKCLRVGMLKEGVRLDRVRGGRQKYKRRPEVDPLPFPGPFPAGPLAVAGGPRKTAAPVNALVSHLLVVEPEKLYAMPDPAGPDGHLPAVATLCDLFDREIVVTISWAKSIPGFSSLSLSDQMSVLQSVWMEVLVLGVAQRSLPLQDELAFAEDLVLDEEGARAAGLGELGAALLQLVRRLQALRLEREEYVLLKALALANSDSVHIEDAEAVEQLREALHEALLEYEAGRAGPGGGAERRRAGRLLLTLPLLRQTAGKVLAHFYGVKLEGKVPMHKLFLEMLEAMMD

O=C1O[C@@H]2[C@@H](O)[C@H](O)O[C@@H]2[C@H]1O
outcome [1]: inactive
outcome [2]: inactive
outcome [3]: inactive
outcome [4]: inactive
outcome [5]: inactive
outcome [6]: inactive
outcome [7]: inactive

CC1=CCC2C(C1)C2(C)C (stereo not drawn)
outcome [1]: inactive
outcome [2]: inactive
outcome [3]: inactive
outcome [4]: inactive
AC50 [5]: 77.3 µM (active)
outcome [7]: inactive

CCCC(=O)OCCC(C)CCC=C(C)C (stereo not drawn)
outcome [1]: inactive
outcome [2]: inactive
outcome [3]: inactive
outcome [4]: inactive
outcome [6]: inactive
outcome [7]: inactive
outcome [8]: inactive
outcome [9]: inactive
outcome [10]: inactive

Cc1ccccc1C=O
outcome [1]: inactive
outcome [2]: inactive
outcome [3]: inactive
outcome [4]: inactive
outcome [5]: inactive
outcome [7]: inactive
outcome [8]: inactive

O=Nc1ccc(Nc2ccccc2)cc1
outcome [1]: inactive
outcome [2]: inactive
AC50 [3]: 30.3 µM (active)
AC50 [4]: 26.7 µM (active)
AC50 [5]: 34.9 µM (active)
outcome [7]: inactive
outcome [8]: inactive
outcome [10]: inactive

c1ccc2c(c1)c1cccc3ccc4cccc2c4c31
outcome [1]: inactive
outcome [2]: inactive
outcome [3]: inactive
outcome [4]: inactive
outcome [5]: inactive
outcome [7]: inactive
outcome [8]: inactive

C=C(C)C(=O)Nc1ccc(Cl)c(Cl)c1
outcome [1]: inactive
outcome [2]: inactive
AC50 [3]: 20.6 µM (active)
outcome [4]: inactive
outcome [5]: inactive
outcome [7]: inactive
outcome [8]: inactive
outcome [9]: inactive

O=C(O)COCCN1CCN(C(c2ccccc2)c2ccc(Cl)cc2)CC1 (stereo not drawn)
outcome [1]: inactive
outcome [2]: inactive
outcome [3]: inactive
outcome [4]: inactive
outcome [5]: inactive
outcome [7]: inactive
outcome [8]: inactive
outcome [9]: inactive

NNc1nc(-c2ccc(N)cc2)cs1
outcome [1]: inactive
outcome [2]: inactive
outcome [3]: inactive
outcome [4]: inactive
outcome [5]: inactive
outcome [7]: inactive
outcome [8]: inactive
outcome [10]: inactive

Clc1cccc(Cl)n1
outcome [1]: inactive
outcome [2]: inactive
outcome [3]: inactive
outcome [4]: inactive
outcome [5]: inactive
outcome [7]: inactive
outcome [8]: inactive
outcome [9]: inactive
outcome [10]: inactive

CCc1c(C)cc(N)c(CC)c1N
outcome [1]: inactive
outcome [2]: inactive
outcome [3]: inactive
outcome [4]: inactive
outcome [5]: inactive
outcome [6]: inactive
outcome [7]: inactive
outcome [8]: inactive
outcome [9]: inactive
outcome [10]: inactive

COC(=O)c1ccc(C)cc1
outcome [1]: inactive
outcome [2]: inactive
outcome [3]: inactive
outcome [4]: inactive
outcome [5]: inactive
outcome [7]: inactive
outcome [9]: inactive

C=CC(C)(CCC=C(C)C)OC=O (stereo not drawn)
outcome [1]: inactive
outcome [2]: inactive
outcome [3]: inactive
outcome [4]: inactive
outcome [5]: inactive
outcome [6]: inactive
outcome [7]: inactive
outcome [8]: inactive
outcome [9]: inactive
outcome [10]: inactive

COC(=O)Cc1cccc2ccccc12
outcome [1]: inactive
outcome [2]: inactive
outcome [3]: inactive
outcome [4]: inactive
outcome [5]: inactive
outcome [7]: inactive

CCOC(=S)SSC(=S)OCC
outcome [1]: inactive
outcome [2]: inactive
outcome [3]: inactive
outcome [4]: inactive
outcome [5]: inactive
outcome [7]: inactive
outcome [8]: inactive

NC(=O)Nc1ccc(Cl)cc1
outcome [1]: inactive
outcome [2]: inactive
outcome [3]: inactive
outcome [4]: inactive
outcome [5]: inactive
outcome [6]: inactive
outcome [7]: inactive
outcome [8]: inactive
outcome [9]: inactive
outcome [10]: inactive

O=C1c2ccccc2C(=O)N1SC1CCCCC1
AC50 [1]: 60.1 µM (active)
AC50 [2]: 144 µM (active)
outcome [3]: inactive
outcome [4]: inactive
AC50 [5]: 46 µM (active)
AC50 [7]: 26.5 µM (active)
outcome [8]: inactive
outcome [9]: inactive

CNC[C@H](O)c1cccc(O)c1
outcome [1]: inactive
outcome [2]: inactive
outcome [3]: inactive
outcome [4]: inactive
outcome [6]: inactive
outcome [7]: inactive
outcome [8]: inactive
outcome [9]: inactive

NC(=O)c1ccccc1Cl
outcome [1]: inactive
outcome [2]: inactive
AC50 [3]: 63.3 µM (active)
outcome [4]: inactive
outcome [5]: inactive
outcome [6]: inactive
AC50 [7]: 62.6 µM (active)
outcome [8]: inactive
outcome [10]: inactive

CC(C)(C)NC(N)=O
outcome [1]: inactive
outcome [2]: inactive
outcome [3]: inactive
outcome [4]: inactive
outcome [5]: inactive
outcome [7]: inactive
outcome [9]: inactive

CC(C)(C)c1n[nH]c(=S)n(N)c1=O
outcome [1]: inactive
outcome [2]: inactive
outcome [3]: inactive
outcome [4]: inactive
outcome [5]: inactive
outcome [6]: inactive
outcome [7]: inactive
outcome [8]: inactive

Nc1ccc(F)c([N+](=O)[O-])c1
outcome [1]: inactive
outcome [2]: inactive
outcome [3]: inactive
outcome [4]: inactive
outcome [5]: inactive
outcome [7]: inactive
outcome [8]: inactive
outcome [9]: inactive
outcome [10]: inactive

Clc1sc(Cl)c(Cl)c1Cl
outcome [1]: inactive
outcome [2]: inactive
outcome [3]: inactive
outcome [4]: inactive
outcome [5]: inactive
outcome [7]: inactive
outcome [8]: inactive
outcome [9]: inactive

CC(=O)OCCC(C)CC(C)(C)C (stereo not drawn)
outcome [1]: inactive
outcome [2]: inactive
outcome [3]: inactive
outcome [4]: inactive
outcome [5]: inactive
outcome [7]: inactive

O=P(c1ccccc1)(c1ccccc1)c1ccccc1
outcome [1]: inactive
outcome [2]: inactive
AC50 [3]: 13.1 µM (active)
outcome [4]: inactive
outcome [5]: inactive
outcome [7]: inactive

CCCCCC(=O)OCCc1ccccc1
outcome [1]: inactive
outcome [2]: inactive
outcome [3]: inactive
outcome [4]: inactive
outcome [5]: inactive
outcome [6]: inactive
outcome [7]: inactive
